According to PubChem BioAssay AID1650 (Southern Research Specialized Biocontainment Screening …, 2009):
Entries with a potency or affinity are not part of this list. A number with no mark means an inactive call. No rule for the calls is given here.

Assay: host cell cytotoxicity of antiviral hits, dose response, cytotoxicity control for West Nile virus antiviral project, secondary assay (AID 1650)
Details: Mammalian host cell viability, cytotoxicity counter-screen; series mostly up to 10 µM; viability: at the top concentration
In the case of O=c1[nH]c2ccc(Cl)cc2c(-c2ccccc2)c1N1CCN(CCO)CC1, the “viability” value is reported as 79% [at 20 µM].
With CCc1cc(-c2[nH]ncc2-c2ccc(OC)cc2)c(O)cc1O the “viability” value was 86.2% [at 20 µM].
For Cc1ccc(/C=C2/Sc3ccc(C(=O)N4CCN(C)CC4)cc3NC2=O)cc1, the “viability” value was 81.2% [at 20 µM].
With CCN1CCN(CCCNC(=O)c2cc3c(s2)-c2ccccc2OC3)CC1 the “viability” value was 74.8%.
With CN1CCN(C(=O)CCN2C(=O)/C(=C/c3cccc(Br)c3)SC2=S)CC1 the “viability” value was 78.5%.
For CCCCOc1ccc(C(=O)N/N=C/c2ccc(OCCN3CCCCC3)c(OC)c2)cc1, the “viability” value was 95.5% [at 20 µM].
With COc1cccc2sc3ccc(NCCC4CCCN4C)cc3c(=O)c12 (stereo not given) the “viability” value was 82.8% [at 20 µM].
In the case of C=CCNC(=O)c1ccc(-c2nc(-c3ccc(Cl)cc3Cl)cs2)cc1, the “viability” value is reported as 81.2%.
In the case of Cn1cc(CN2CCCC(C(=O)Nc3ccc(-c4cccc(F)c4)cc3)C2)cn1 (stereo not given), the “viability” value is reported as 86.8%.
With CCc1ccc(C(=O)Cn2ncc(Cl)c(Cl)c2=O)cc1 the “viability” value was 81.2%.
In the case of CCCC1=Nc2cc(C(=O)NCCN3CCCC3)ccc2Sc2ccccc21, the “viability” value is reported as 81.4%.
For O=C(COC(=O)CN1C(=O)c2ccccc2C1=O)Nc1ccc(S(=O)(=O)N2CCCC2)cc1, the “viability” value was 90.3% [at 20 µM].
In the case of CN(C)CCNC(=O)c1cc2sc3ccccc3c2s1, the “viability” value is reported as 76.1%.
With COc1ccc(C2Nc3ccc4ccccc4c3-c3c2c(=O)oc2ccccc32)cc1 (stereo not given) the “viability” value was 77.4%.
For Cc1cccc2c1NC(=O)/C2=C\C(=O)c1cccs1, the “viability” value was 82.2%.
For COc1cc2nc(N3CCN(C(=O)C4COc5ccccc5O4)CC3)nc(N)c2cc1OC (stereo not given), the “viability” value was 86.3% [at 20 µM].
With Cc1ccc2nc(N(CCCN(C)C)C(=O)CCc3ccccc3)sc2c1 the “viability” value was 78.6%.
In the case of O=C(NCCCN1CCOCC1)c1cc2c([nH]c3ccccc32)c(-c2cccc(Br)c2)n1, the “viability” value is reported as 74.5% [at 20 µM].
With CCOC(=O)c1sc(NC(=O)Nc2ccccc2)cc1C the “viability” value was 88.8% [at 20 µM].
With Cc1ccc2cc(C#N)c(N3CCCN(C(=S)NCCCN(C)C)CC3)nc2c1 the “viability” value was 79.4%.
For CCOc1ccc(NCc2cc3c(C(C)(C)C)nn(-c4ccccc4)c3[nH]c2=O)cc1, the “viability” value was 88.3%.
For Cc1cc(C)c(CSc2ncc(-c3ccc([N+](=O)[O-])cc3)[nH]2)c(C)c1, the “viability” value was 80.5%.
For Cc1ccc(Cl)cc1N1CCN(CC(=O)Nc2ccc(CN3CCCCC3)cc2)CC1, the “viability” value was 91% [at 20 µM].
With CN1C2CCC1/C(=C\c1ccccc1)C(=O)/C2=C\c1ccccc1 the “viability” value was 71.7%.
With CC1CCN(c2nc3ccc(C(=O)NCCCN4CCCCC4C)cc3s2)CC1 (stereo not given) the “viability” value was 78.7%.
With Cc1ccc2[nH]c(=O)c(CN(CCCN3CCOCC3)C(=O)Nc3ccc(Cl)cc3)cc2c1 the “viability” value was 77.5% [at 20 µM].
With CCN(CC)CCCNC(=S)N1CCN(c2nc(-c3ccccc3)cs2)CC1 the “viability” value was 86.9%.
For N#Cc1ncc(-c2ccc3c(c2)OCCOCCOCCOCCOCCO3)nc1C#N, the “viability” value was 86.6%.
For COc1ccc(-c2cc(-c3ccc(OC)cc3)nc(-c3ccc4c(c3)NC(=O)CO4)c2)cc1, the “viability” value was 79.2% [at 20 µM].
For CN1CCN(C(=O)CCN2C(=O)/C(=C/c3ccc(F)cc3)SC2=S)CC1, the “viability” value was 75.9%.
With Cc1cccc(CN2CCC(CNC(=O)CSc3cc(=O)n(C)c4cc(Cl)ccc34)CC2)c1 the “viability” value was 78.6%.
With C=CCN=C1CC(C)(C)CC(=O)/C1=C(/O)CCC(=O)OC the “viability” value was 87.2%.
With COc1cc(/C=C/C(=O)c2ccc(NS(=O)(=O)c3ccc(C)cc3)cc2)cc(OC)c1O the “viability” value was 75.7%.
With CCN(CC)S(=O)(=O)c1ccc2c(c1)c(=O)c(C(=O)NCCOC)cn2C the “viability” value was 83.3%.
In the case of CCN(CC)CCCN1CC(O)=C(c2nc3ccccc3s2)C1=N, the “viability” value is reported as 81.1%.
With N#Cc1ccc(-c2ccc(F)cc2)nc1Oc1ccc(Cl)c(Cl)c1 the “viability” value was 79.6%.
For Cc1ccc(S(=O)(=O)N(C)C)cc1NC(=O)c1cncc(Br)c1, the “viability” value was 81%.
With Cc1cc(C)cc(N(CC(=O)NCc2ccco2)S(=O)(=O)c2c(C)noc2C)c1 the “viability” value was 80.5%.
In the case of O=C(Nc1cccc(Cl)c1)Nc1cc(S(=O)(=O)N2CCCCC2)ccc1Cl, the “viability” value is reported as 70.3% [at 20 µM].
In the case of CN(C)Cc1c(C(=O)N/N=C/c2cccc(OCc3c(F)cccc3Cl)c2)nnn1-c1nonc1N, the “viability” value is reported as 84.5% [at 20 µM].
